According to PubChem BioAssay (NCI):
About 83,000 compounds went through this panel and 20% of them were active in at least one assay; those are over-represented in the sample as a whole.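 Interpretation: 100, growth as untreated; towards 0, rising growth inhibition; 0, no net growth; 0 to -100, cell death. Compounds scoring below 10 were considered active.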 The source made the active and inactive calls.

The compounds below were run on MDA-MB-468 breast (assay: NCI-60 one-dose screen, 48 h (100 = growth as untreated, 0 = no growth, -100 = all killed)). Details: 10 µM unless noted.

SMILES | growth
CC(C)c1ccc(C(=O)Nc2nc3ccc(O)c(CN(C)C)c3s2)cc1 | 77.1% (inactive)
O=C(CSc1nc2ccccc2c(=O)n1CCc1ccccc1)Nc1ccc(S(=O)(=O)Nc2ccc(Cl)nn2)cc1 | 103% (inactive)
CCOC(=O)C1=C(c2ccccc2)N=C2N(c3ccccc3)N=C(C(C)=O)N2C1c1ccc(Br)cc1 (stereo not given) | 99.3% (inactive)
O=C1Nc2ccc(Br)cc2C1=N/C=c1\[nH]c(=O)/c(=C/c2ccc(Cl)cc2)s1 | 86.6% (inactive)
O=[N+]([O-])c1cc2c(cc1Br)-c1ccccc1C2 | 16.7% (inactive)
CN1CCN(c2ccc(Nc3nc(NCCCNS(=O)(=O)c4cccc(F)c4)c4sccc4n3)cc2)CC1 | -5.96% (active)
O=C(CSc1nnc(-c2ccc(Cl)c(Cl)c2)n1-c1ccccc1)Nc1ccc(C(=O)/C=C/c2ccc(Cl)cc2)cc1 | 98.4% (inactive)
O=C(N=Nc1c(O)[nH]c2ccc(Br)cc12)c1cc(-c2ccccc2)on1 | 109% (inactive)
CCOC(=O)CNC(=O)Sc1ccc(C(C)(C)C)cc1 | 111% (inactive)
NC1=C(C/C(N)=N\O)C(c2ccccc2Cl)c2c(ccc3ccccc23)O1 (stereo not given) | 61.6% (inactive)
CCn1c2ccc(/C=N/OCCCN(C)C)cc2c2cc(/C=N/OCCCN(C)C)ccc21 | -66.6% (active)
COc1ccc(/C=N/N=C(/c2ccccc2)c2ccc3nc(-c4ccc(Cl)cc4)[nH]c3c2)cc1 | 70% (inactive)
N=C(N)c1ccc(-c2ccc(-c3cc(F)cc(F)c3)o2)nc1 | 85.3% (inactive)
COc1ccc(-c2cc(-c3ccccc3)nc(N3CCN(CCNc4ccnc5cc(Cl)ccc45)CC3)n2)cc1 | -54.7% (active)
Cn1ccnc1C(=O)/C=C/c1ccc(CNC(=O)c2c(F)c(F)c(F)c(F)c2F)cc1 | 26.8% (inactive)
NCCCNc1nc2ccccc2c2c(=O)c3cc(F)cc(F)c3sc12 | 70.3% (inactive)
NC(=S)N/N=C/c1ccc(N)cc1 | 106% (inactive)
CCOS(=O)(=O)c1c(C(C)C)cc(C(C)C)cc1C(C)C | 102% (inactive)
Cc1ccc(NC(=O)CSc2nc3ccccc3c(=O)n2CCc2ccccc2)c(C(=O)O)c1 | 110% (inactive)
CCN(CC)CCn1c2ccc(OC)cc2c2sc3cc(OC)ccc3c(=O)c21 | 14.5% (inactive)
O=C1C(=O)c2ccccc2C(O)=C1CCCc1ccc(Oc2ccccc2)cc1 | 44.7% (inactive)
O=C1c2cccc3c(-c4ccc(-c5nc6c7ccccc7c7ccccc7c6[nH]5)cc4)ccc(c23)C(=O)N1CCN1CCNCC1 | 81.5% (inactive)
CC1(C)N=C(N)N=C(N)N1c1cccc(OCCOc2cccc([N+](=O)[O-])c2)c1 | 25.1% (inactive)
Oc1ccc(/C=N/N=C2c3ccccc3-c3ccccc32)c(O)c1 | -1.47% (active)
Nc1ccc2cc(S(=O)(=O)O)cc(O)c2c1N=Nc1ccc(F)cc1 | 118% (inactive)
